Measured values published in PubChem BioAssay (NCATS).
Records with an inconclusive call do not appear. Unmarked numbers belong to inactive results. The call rests on the fitted dose curve; in most records, active means well fitted curve in the direction sought with a large enough effect; inconclusive means small, poorly fitted or top-dose-only effect, or another doubt; inactive means no such curve, though single readings can be large or run the other way.

Assay: Viability counterscreen for antagonist of constitutive androstane receptor (CAR) against the NCATS DSHEA and TCM libraries (AID 1794837);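 further: compound exposure lasted 24 h before viability reading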
Conditions: CAR reporter cell line viability counterscreen, qHTS; series mostly up to 22 µM; viability change, negative = cytotoxic: at the top concentration
In short: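 Fluorescence from CellTiter-Fluor reports live-cell protease activity in HepG2-CYP2B6-hCAR cells treated for 24 h with substances alongside 48 uM CITCO.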
Further: 0% is about no effect.

Structure (SMILES) | viability change, negative = cytotoxic
OC[C@H]1O[C@@H](OC[C@H]2O[C@@H](OC/C=C/c3ccccc3)[C@H](O)[C@@H](O)[C@@H]2O)[C@@H](O)[C@@H]1O | 8.37%
CC(C)=CCC(O)/C(C)=C/CO[C@@H]1O[C@H](CO)[C@@H](O)[C@H](O)[C@H]1O (stereo partly specified) | -2.87% [at 40 µM]
CC1CC[C@]2(C(=O)O)CC[C@]3(C(=O)O)C(=CCC4[C@@]5(C)CC[C@H](OC6OC(C)C(O)C(OC7OC(CO)C(O)C(O)C7O)C6O)C(C)(C)C5CC[C@]43C)C2C1C (stereo partly specified) | -9.63%
CC(C)=CCC[C@](C)(O[C@@H]1O[C@H](CO[C@@H]2O[C@H](CO)[C@@H](O)[C@H](O)[C@H]2O)[C@@H](O)[C@H](O)[C@H]1O)C1CC[C@]2(C)[C@@H]1[C@H](O)CC1[C@@]3(C)CC[C@H](O[C@@H]4O[C@H](CO)[C@@H](O)[C@H](O)[C@H]4O[C@@H]4O[C@H](CO)[C@@H](O)[C@H](O)[C@H]4O)C(C)(C)[C@@H]3CC[C@]12C (stereo partly specified) | -8.45% [at 8.32 µM]
CC(C)=CCC[C@](C)(O)[C@H]1CC[C@]2(C)[C@@H]1[C@H](O)CC1[C@@]3(C)CC[C@H](O)C(C)(C)[C@@H]3[C@@H](O[C@@H]3O[C@H](CO)[C@@H](O)[C@H](O)[C@H]3O[C@@H]3O[C@H](CO)[C@@H](O)[C@H](O)[C@H]3O)C[C@]12C (stereo partly specified) | -2.6%
C[C@@]12CC[C@@H]3[C@@](CC[C@H]4[C@@]3(C)CCC[C@@]4(C)C(=O)O)(CC1=O)C2 | -0.0032% [at 40 µM]

Assay: Viability counterscreen for agonist of constitutive androstane receptor (CAR) against the NCATS DSHEA and TCM libraries (AID 1794838);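 further: HepG2 cells with CYP2B6 reporter and hCAR plus 0.75 µM PK11195 antagonist; cells exposed to compound for 24 h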
Conditions: HepG2 cell viability counterscreen, CAR agonist assay, co-treated with 0.75 µM CAR antagonist; series mostly up to 40 µM; activity change, negative = cytotoxicity: at the top concentration
In short: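 In agonist mode, PK11195 is added at 0.75 uM final to HepG2-CYP2B6-hCAR cells dosed with test substances. Cultures incubate 24 h at 37C before a protease-based fluorogenic viability readout.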

Structure (SMILES) | activity change, negative = cytotoxicity
CC(C)=CCC(O)/C(C)=C/CO[C@@H]1O[C@H](CO)[C@@H](O)[C@H](O)[C@H]1O (stereo partly specified) | -10.3%
CC1CC[C@]2(C(=O)O)CC[C@]3(C(=O)O)C(=CCC4[C@@]5(C)CC[C@H](OC6OC(C)C(O)C(OC7OC(CO)C(O)C(O)C7O)C6O)C(C)(C)C5CC[C@]43C)C2C1C (stereo partly specified) | -13.5% [at 22 µM]
CC(C)=CCC[C@](C)(O[C@@H]1O[C@H](CO[C@@H]2O[C@H](CO)[C@@H](O)[C@H](O)[C@H]2O)[C@@H](O)[C@H](O)[C@H]1O)C1CC[C@]2(C)[C@@H]1[C@H](O)CC1[C@@]3(C)CC[C@H](O[C@@H]4O[C@H](CO)[C@@H](O)[C@H](O)[C@H]4O[C@@H]4O[C@H](CO)[C@@H](O)[C@H](O)[C@H]4O)C(C)(C)[C@@H]3CC[C@]12C (stereo partly specified) | 3.8% [at 8.32 µM]
CC(C)=CCC[C@](C)(O)[C@H]1CC[C@]2(C)[C@@H]1[C@H](O)CC1[C@@]3(C)CC[C@H](O)C(C)(C)[C@@H]3[C@@H](O[C@@H]3O[C@H](CO)[C@@H](O)[C@H](O)[C@H]3O[C@@H]3O[C@H](CO)[C@@H](O)[C@H](O)[C@H]3O)C[C@]12C (stereo partly specified) | -14% [at 22 µM]
C[C@@]12CC[C@@H]3[C@@](CC[C@H]4[C@@]3(C)CCC[C@@]4(C)C(=O)O)(CC1=O)C2 | 9.64%
